Screening data: PubChem, several laboratories
proKLK7 act: proKLK7 (human) activation, primary screen; P49862; purified proKLK7, EDANS-DABCYL substrate fluorescence; 100% is mature enzyme control, 0% vehicle; activation, % at 7 µM; actives 0.9% (n = 370,000); AID 652039;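 active = activation above the mean of all tested compounds plus 3 SD, computed per campaign excluding outliers beyond control limits, cut at about 13% in these data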
MPTP block: inhibitors of mitochondrial permeability transition pore; actives 1.4% (n = 360,000); AID 602449; inhibition, % at 10 µM; isolated mouse mitochondria, Ca2+ swelling absorbance, 30 min;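 active = inhibition of 50% or more, scaled per plate between neutral and stimulator controls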;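 note: 0% = DMSO wells given calcium and 100% = 1 mM EGTA wells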
ADAM10 inh: inhibits human ADAM10; O14672; recombinant ADAM10, EDANS/DABCYL FRET peptide cleavage, 3 h; inhibition, % at 7 µM; actives 0.62% (n = 370,000);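 active = inhibition above a per-campaign cutoff equal to the mean of compounds falling between control-based bounds plus 3 SD, cut at about 20% in these data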;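 note: 0% = DMSO wells while the 100% control is not disclosed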
Target sequence (O14672 214-748 limits assumed): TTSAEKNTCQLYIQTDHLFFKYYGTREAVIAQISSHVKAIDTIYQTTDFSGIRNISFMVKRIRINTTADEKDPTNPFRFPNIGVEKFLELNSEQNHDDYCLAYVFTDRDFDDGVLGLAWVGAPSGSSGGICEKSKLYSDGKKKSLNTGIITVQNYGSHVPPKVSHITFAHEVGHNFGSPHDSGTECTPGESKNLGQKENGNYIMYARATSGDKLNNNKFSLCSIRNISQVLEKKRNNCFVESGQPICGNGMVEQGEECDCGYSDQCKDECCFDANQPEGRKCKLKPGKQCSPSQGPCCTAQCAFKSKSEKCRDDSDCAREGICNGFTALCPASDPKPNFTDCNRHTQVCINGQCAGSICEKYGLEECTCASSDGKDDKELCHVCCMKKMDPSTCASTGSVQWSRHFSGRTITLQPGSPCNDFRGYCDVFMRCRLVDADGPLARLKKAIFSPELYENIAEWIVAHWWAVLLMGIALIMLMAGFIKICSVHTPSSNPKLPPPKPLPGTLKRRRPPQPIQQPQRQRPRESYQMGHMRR
Pemphigus Ab inh: inhibitors of pemphigus antibody binding to human desmoglein-3; P32926; DSG3-coupled beads, scFv-anti-DSG3-GFP binding, flow cytometry; active compounds read low; binding (percent of control), % at 10 µM; actives 0.48% (n = 310,000);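 active = binding more than 3 SD below its plate's average and above zero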;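 note: hits lower antibody fragment binding to DSG3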
rCAG binder: molecules binding r(CAG) RNA repeats; r(CAG) RNA repeat, TO-PRO-1 dye displacement fluorescence; inhibition, % at 3 µM; actives 1.3% (n = 370,000); AID 651821;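 active = inhibition above the plate cutoff, the mean of all test compounds on that plate plus 3 SD, cut at about 35% in these data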;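 note: 0% = DMSO alone and 100% = 100 µM mitoxantrone as full dye displacement; higher means more dye released from RNA so lower well fluorescence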
ADAM17 inh: inhibitors of human ADAM17 | P78536 | recombinant ADAM17, EDANS/DABCYL FRET peptide cleavage | inhibition, % at 6.95 µM | actives 0.83% (n = 370,000) | AID 720648;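 active = inhibition above the mean of compounds lying between control limits plus 3 SD, set per campaign, cut at about 8.5% in these data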;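 note: 0% = DMSO-only wells as the low control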
* marks the source's active call; other numbers are inactive results; i = inactive; . = no result shown; ! = not active in a repeat. Only some compounds are listed: those with a hit (about 4.7% of all), similar ones and a draw of the others.

SMILES	proKLK7 act	MPTP block	ADAM10 inh	Pemphigus Ab inh	rCAG binder	ADAM17 inh
O=C(CN(Cc1ccc(F)cc1)C(=O)CNS(=O)(=O)c1ccc(Cl)cc1)NCC1CCCO1 (stereo not drawn)	0	0	6	92	-2	0
COc1cc(N=c2ssnc2Cl)cc(OC)c1	-1	-7	-2	62*	6	-5
O=C(Nc1cccc(Cl)c1)ON1CCCCC1	0	5	-11	99	4	-5
Nc1c(C(=O)Nc2cccc(F)c2)nnn1-c1cccc(C(F)(F)F)c1	0	1	1	93*	-1	-2
Cc1ccc(-c2nc3sc(C#N)c(N)n3c(=O)c2C#N)cc1	0	0	-4	68*	32	-2
Cc1nc2c(C(=O)NCc3ccccc3)c[nH]n2c(=O)c1Cl	1	-1	-19	100	41*	-14
CN1CCCN(S(=O)(=O)c2ccc3c(c2)CCC(=O)N3)CC1	0	.	-8	.	2	-3
O=c1cc(-c2ccccc2)[nH]c2ccccc12	0	-1	-13	102	1	-8
O=C(COC(=O)c1ccc(S(=O)(=O)N2CCc3ccccc3C2)cc1)NC1CCS(=O)(=O)C1 (stereo not drawn)	0	2	-5	67*	0	-4
Cc1cc2nc(NC(=O)C3(C)CCCN(C(C)C)C3)[nH]c2cc1C (stereo not drawn)	0	1	-6	.	-1	0
Cc1ccc(-c2nc(CS(=O)CC(=O)NCCC(C)C)c(C)o2)cc1 (stereo not drawn)	.	-1	.	72*	.	.
COc1ccccc1CCc1nnc(CCC(=O)NC(C)Cc2ccsc2)o1 (stereo not drawn)	0	-1	6	8.6*	-7	-4
O=C(c1ccc(Cl)c(Cl)c1)c1cnc(Nc2ccccc2)s1	0	3	-1	-25*	3	1
O=c1c2cc(F)ccc2sn1-c1ccccc1	0	2	-2	43*	3	-1
Cc1nc2ccc(NS(=O)(=O)c3c(F)cc(F)cc3Br)cc2s1	0	10	-6	99	15	0
Cc1ccc(N=C(NO)c2nonc2N)c(C)c1	0	0	-2	.	4	5
CCOC(=O)Oc1ccc2c(=O)c(Oc3cc(C)cc(C)c3)coc2c1	36*	5	-427	89	0	-127
Cc1ccc(C(=O)OCC(=O)Nc2ccc3c(c2)OCCO3)cc1C	0	-1	-1	69*	-1	-2
Nc1ccc2nc(CCCCCCc3nc4ccc(N)cc4[nH]3)[nH]c2c1	0	-1	-2	65*	3	-4
O=C(C[C@H]1CC[C@@H]2[C@H](COC[C@H](O)CN2C(=O)c2cnccn2)O1)NCc1ccc(Cl)cc1	-1	-1	-4	.	0	-4
CCCCc1cc(=O)oc2cc(C)cc(OCC(=O)Nc3ccccn3)c12	0	1	-186	3.8*	1	-59
O=C(O)c1ccc(COc2ccc3ccccc3c2/C=C2/NC(=O)N(Cc3ccc(F)cc3)C2=O)cc1	0	0	-10	97	25	-1
CCCCn1nnnc1C1(C)CCC(=O)N1CCOC (stereo not drawn)	0	0	-6	.	2	-4
COc1cc2cc(CN(Cc3nnnn3Cc3ccco3)C3CCCCC3)c(=O)[nH]c2cc1OC	13*	-8	-331	114	20	-94
O=C1c2ccccc2C(=O)N1C(CO)C(O)c1ccc([N+](=O)[O-])cc1 (stereo not drawn)	0	0	-3	97	4	-3
SMILES	proKLK7 act	MPTP block	ADAM10 inh	Pemphigus Ab inh	rCAG binder	ADAM17 inh
Cc1cc(O)c(-c2cc(C(=O)NCc3ccc4c(c3)OCO4)[nH]n2)cc1C	-1	8	-6	82*	7	-1
CCCCn1nnnc1C1(C)CCC(=O)N1Cc1cc(OC)ccc1OC (stereo not drawn)	0	-2	-7	.	-1	-4
CSc1nnc2c(n1)c(C)nn2-c1cccc(C)c1	-1	-1	-5	86*	3	-5
CC(C)[C@H](N)c1nnc(SCc2ccc(Cl)cc2)o1	0	-1	1	98	0	-8
CCOC(=O)COc1ccc(Br)cc1/C=C/c1[nH]c(=O)[nH]c(=O)c1[N+](=O)[O-]	0	0	-1	97	77*	-3
CCOC1=C2[C@@H](CN(S(=O)(=O)c3ccc(C)cc3)[C@H]2c2ccccc2F)[C@H]2C(=O)N(C3CCCCC3)C(=O)[C@H]2C1	0	-1	-7	.	3	-3
CCSc1ccccc1-c1nc(-c2ccncc2)no1	0	1	1	70*	-2	2
CC(C(=O)N1CCc2ccccc21)N1CCN(S(=O)(=O)c2cccc(C(F)(F)F)c2)CC1 (stereo not drawn)	0	-1	0	81	-1	2
O=S(=O)(c1ccc(Br)cc1)N1CCN(c2cc(-c3ccccc3)nc3ncnn23)CC1	.	1	.	96	.	.
Cc1cc(C(=O)N[C@H](c2ccccc2)[C@@]2(C)C[C@@H]2[C@@H](C)C(=O)Nc2ccc3ccccc3c2)n(C)n1	0	4	28*	107	1	13*
COc1ccc(NCC(O)COc2ccc(C(C)(C)C)cc2)cc1 (stereo not drawn)	-1	6	13	.	-7	4
COc1ccc(CC(=O)NC2CCCCCC2)c(OC)c1	0	0	8	-48*	-2	0
Cc1[nH]c2ccccc2c1/C=N/n1cnnc1	0	1	1	109	2	-1
N#C/C(=C(/O)CN1CCOCC1)c1nc(-c2ccccc2)cs1	0	2	-6	104	24	-1
COc1ccc(OC)c(NC(=O)CSc2nc3[nH]c(=O)[nH]c(=O)c3s2)c1	0	0	-2	102	37*	2
N#CC1=C(SCC(=O)Nc2cccc3cccnc23)NC(=O)C(C#N)C12CCCCC2 (stereo not drawn)	1	33	5	98	48*	0
CN(C)C(=S)NC(=O)C(c1ccccc1)c1ccccc1	0	0	-3	-12*	-2	-2
COC(=O)C1=C(C)N(Cc2ccccc2C(F)(F)F)C(=NCC2CC2)NC1c1ccc(F)cc1 (stereo not drawn)	0	.	-11	.	4	-5
O=C(CSC1=Nc2ccccc2C2CC=NN12)Nc1ccc(F)cc1Cl (stereo not drawn)	0	-1	-1	30*	-1	-1
Cc1ccc(-c2cc(C(=O)NN=Cc3cccc(Oc4ccccc4)c3)[nH]n2)cc1C	0	.	13	.	15	7
